Experimental data as given in PubChem BioAssay AID686978 (National Center for Advancing Translational Sciences (NCATS), 2013).
The campaign covered roughly 420,000 compounds. About 64,000 (15%) were called active. Not shown: some 27% with an inconclusive outcome. Only a sample is shown. Unmarked numbers belong to inactive results. Calls follow the shape of the dose curve; as a rule, active = well fitted inhibition curve with a large enough effect; inconclusive = small, poorly fitted or top-dose-only effect; inactive = flat fitted curve, though single readings scatter.

Assay: qHTS for Inhibitors of human tyrosyl-DNA phosphodiesterase 1 (TDP1): qHTS in cells in absence of CPT; also: nearly all actives have a fitted effect of over 55% in size
Details: DT40 Tdp1-/- hTDP1 cells, no CPT, ATP luminescence, 48 h; activity change, negative = growth inhibition: at 46.2 µM (top of the series)
From the text: Human tyrosyl-DNA phosphodiesterase 1 (TDP1) is a novel repair gene, and we propose to use it as a new target for anticancer drug development. TDP1 is not an essential protein, but under treatment with topoisomerase I poison (camptothecin: CPT), TDP1 works as a critical factor for cell survival. To directly identify novel TDP1 inhibitors active in a cellular environment, we have knocked-out the Tdp1 gene in chicken DT40 cells (Tdp1-/-) and generated a complemented counterpart cells that contains a stable transfection of the human TDP1 gene (Tdp1-/-;hTDP1 cells). For the primary screen, Tdp1-/-;hTDP1 cells will be exposed to small molecules in the presence or absence of CPT, and their growth kinetics will be evaluated after 48 hours by measuring ATP activity. […] The hit compounds will then be evaluated in the presence or absence of CPT using Tdp1-/- cells. […] In tertiary assays, biochemical gel-based assays will be used to assess whether the hit compounds specifically target TDP1.
To this end, we have screened this cell line against the MLSMR in two primary screens. In one screen we add CPT and in the other we screen in the absence of CPT; this AID represents the screen where CPT was absent.
NIH Chemical Genomics Center [NCGC]
NIH Molecular Libraries Probe Centers Network [MLPCN]
Assay Submitter (PI): Yves Pommier, NCI
DT40-hTDP1 cells without 20 nM Camptothecin (add 20 microL of DMSO in 1 L of cell culture medium) were dispensed at 400 cells/5microL/well in tissue culture treated 1536-well white wall/solid bottom assay plates (Greiner Bio-One North America, NC, U.S.A.) using a Multidrop Combi 8 channel dispenser (Thermo Fisher, Waltham, MA, USA). 23 nL compounds and controls were transferred using the pin tool (Kalypsys, San Diego, CA, USA) to the assay plates. The assay plates were then incubated at 37 masculineC for a minimum 48 hr. Three microL of Cell Titer Glo solution was added to the plates and incubated at RT in dark for 30 min. Luminescence was read using ViewLux (Perkin Elmer) with 1 sec exposure slow speed, high gain and 2x binning.
% is scaled to controls: 0 for no effect and ±100 for the full control effect; potency is read from the fitted curve at half-maximal effect.

Structure (SMILES) | activity change, negative = growth inhibition [%] | Potency
Cc1cc(C)cc(OCC(=O)Nc2cc(NC(=O)COc3cc(C)cc(C)c3)cc(C(=O)O)c2)c1 | -27.8 | 
CCOc1cc(/C=N/n2cnnc2)c(Br)cc1O | -16.7 | 
O=C(O)c1ccc2c(c1)C(=O)N(c1ccc(/C=C/C(=O)c3ccccc3)cc1)C2=O | 12.3 | 
COc1ccc(C)cc1-n1nnnc1SCc1nc2ccccc2c(=O)[nH]1 |  | 9.2 µM (active)
CNC(=O)/C(C#N)=C/c1c(F)cccc1Cl |  | 9.2 µM (active)
O=C(Nc1c(Br)cc2c(c1Br)Cc1ccccc1-2)C(F)(F)F | -20.8 | 
CCn1c2ccccc2c2nnc(SCC(=O)O)nc21 | -19.8 | 
COC(C[C@@H](O)C[C@@H](O)[C@H](C)OCc1ccccc1)OC | -4.64 | 
COC(=O)C1=C[C@@H](C(=O)OC)[C@@H]2C3=C(C(=O)[C@]2(C)NC(=O)c2ccccc2)[C@H](C)n2c(=O)n(C)c(=O)n2[C@@H]3C1 | 9.24 | 
CC(/C=N/NC(=O)c1cc(-c2ccc3ccccc3c2)n[nH]1)=C\c1ccco1 |  | 23.1 µM (active)
O=C(C1CCN(C2CCN(Cc3cccc4c3OCO4)CC2)CC1)N1CCOCC1 | -10.3 | 
CC(C)(C)C(=O)CSc1ccc(S(=O)(=O)N2CCCC2)cn1 | -12 | 
COc1cccc(C2=CC(=O)C[C@H](c3ccc(F)cc3)C2)c1OC | -29.4 | 
CC1(C)C=C2[C@H]3CC[C@@H]4[C@@]5(C)CCC(=O)C(C)(C)[C@@H]5CC[C@@]4(C)[C@]3(C)CC[C@@]2(C(=O)O)CC1 |  | 8.2 µM (active)
CCCc1cc(=O)oc2c(C)c(OCC(=O)N3CCC(C(=O)O)CC3)ccc12 | -2.38 | 
Cc1c(C(=O)N2CCCC2)c(S(=O)(=O)NCC(C)c2ccccc2)c(C)n1C (stereo unspecified) | -3.35 | 
CC1CCCN(C(C(=O)Nc2ccc(C(C)C)cc2)c2ccc3c(c2)OCO3)C1 (stereo unspecified) |  | 18.4 µM (active)
Cn1c(-c2ccccc2)c[n+]2c1CCCCC2 | 0.0239 | 
COc1cc(=O)n2c(c1C(=O)NC(C)c1ccco1)CCN(C(=O)c1cn3ccc(C)cc3n1)CC2 (stereo unspecified) | -7.59 | 
Cc1ccc(S(=O)(=O)N2CC(O)C[C@H]2C(=O)OCC(=O)Nc2ccc(N3CCOCC3)cc2)cc1C (stereo partly specified) | 14.4 | 
CCOC(=O)[C@]12CCCC=C1N(CCC1=CCCCC1)C(=O)[C@H](CC(=O)N1CCSCC1)C2 |  | 16.4 µM (active)
CN1CN(C)c2ccc([N+](=O)[O-])c3cccc1c23 | -15.8 | 

Structure (SMILES) | activity change, negative = growth inhibition [%] | Potency
CC(=O)Nc1ccc(C(=O)Nc2cc(S(=O)(=O)N3CCOCC3)ccc2N2CCOCC2)cc1 | -26.5 | 
Cc1cc(C)cc(OCc2nnc(SCC(=O)OC3CCCCC3)o2)c1 | -0.322 | 
COc1ccc(C(=O)N2CCC[C@@]3(CCN(C(=O)NC(C)C)C3)C2)cc1 | -2.74 | 
Cc1cc(NC(=O)Nc2c[nH]c(=O)[nH]c2=O)ccc1Br | 6.32 | 
CCc1nc(NCCO)c(C#N)c2c1CCCC2 | 2.76 | 
COc1ccc(CCNC(=O)COc2ccc3c(c2)OCO3)cc1 | -8.14 | 
C[C@@H](NC(=O)c1nc[nH]c1C(=O)N1CCN(C(=O)OC(C)(C)C)CC1)c1ccccc1 | -23.7 | 
COc1ccc(NC(=O)c2ccc(OC)cc2)cc1 | -7.09 | 
CCOc1ccc(OCC)c(NC(=O)CCS(=O)(=O)c2ccc(C)cc2)c1 | -22.3 | 
O=S(=O)(Cc1ccccc1)c1nc2ccccc2n1Cc1ccccn1 | -1.39 | 
C[C@@H]1CN([C@@H](C)CO)S(=O)(=O)c2ccc(C#Cc3cccc(F)c3)cc2O[C@H]1CN(C)S(=O)(=O)c1cn(C)cn1 |  | 23.1 µM (active)
C/C(Cc1ccccc1)=N\NC(=O)CNC(=O)c1ccccc1Cl | 6.63 | 
CCOc1ncccc1C(=O)OCC(=O)c1c[nH]c2ccccc12 | 10.8 | 
CCOC(=O)c1ccc(COC(=O)c2cc(=O)[nH]c3ccccc23)o1 | 5.73 | 
CCOc1ccc(C(=O)NCCCN2CCCC2=O)cc1 | -1.06 | 
COc1ccc(S(=O)(=O)N2CCN(C(C)C(=O)Nc3ccc(C(C)C)cc3)CC2)cc1 (stereo unspecified) |  | 14.6 µM (active)
Cc1nc2ccc(S(=O)(=O)NCC(=O)NCCN3CCCCC3C)cc2s1 (stereo unspecified) | -8.89 | 
COc1cc(/C=C(/NC(=O)c2ccccc2)C(=O)Nc2cccc(O)c2)c([N+](=O)[O-])cc1OC | 5.97 | 
CCN(CC)S(=O)(=O)c1ccc(OC(C)C)c(N)c1 | -17.6 | 
CN(C)c1ccc(/C=c2\[nH]c(=O)/c(=C/c3ccc(N(C)C)cc3)[nH]c2=O)cc1 | -15.2 | 
CN1CCN(Cc2c(C(=O)N3CCc4ccccc4C3)nc3ccc(Cl)cn23)CC1 | 12.3 | 
CCOC(=O)/C(C#N)=C/c1ccc(OCC(=O)Nc2ccccc2)c(OC)c1 | -0.871 | 

Structure (SMILES) | activity change, negative = growth inhibition [%] | Potency
CCOC(=O)c1sc2nc(SC)nc(-c3ccccc3)c2c1N | -8.81 | 
CNC(=O)NC(=O)CSc1nnc(-c2ccc(F)cc2)n1CC1CCCO1 (stereo unspecified) | -4.38 | 
CCc1ccc(OCCCn2c(CCCNC(=O)C3CCCCC3)nc3ccccc32)cc1 |  | 4.47 µM (active)
CC1CCCN(C(=O)c2cc(-c3ccco3)nc3ccccc23)C1 (stereo unspecified) | -13.8 | 
O=C(OCC(=O)N1CCc2ccccc21)C1CCCN1S(=O)(=O)c1ccc(Cl)cc1 (stereo unspecified) | -9.63 | 
COCCn1c(=O)c(-c2cc(F)cc(F)c2)nc2cnc(N3CCNCC3)nc21 |  | 23.1 µM (active)
Cc1ccc(C)c(NC(=O)CN(C)C(=O)c2ccc3ncsc3c2)c1 | -5 | 
Cn1nccc1NC(=O)CC(CC(=O)O)c1ccccc1 (stereo unspecified) | 2.44 | 
O=C(Nc1cccnc1)c1noc2c1CCCCC2 | -19.8 | 
COc1ccc(C2OCC3(CO2)SC(=O)NC3=O)cc1OC (stereo unspecified) | -5.98 | 
Cc1cccn2c(=O)c(/C=C(\C#N)S(=O)(=O)c3ccc(Cl)cc3)c(N3CCC(C(N)=O)CC3)nc12 | -20.6 | 
CC(C=Cc1ccccc1)=NNS(=O)(=O)c1ccc([N+](=O)[O-])cc1 | -24.8 | 
Nc1[nH]c(C(=O)c2ccccc2)c(-c2ccc(Br)cc2)c1C(=O)NC1CC1 | -9.87 | 
CCCNC(=O)C[C@@H]1CC[C@@H]2[C@H](COC[C@H](O)CN2C(=O)c2cc(Cl)cc(Cl)c2)O1 | 3.86 | 
COc1cc(CN2CCCC(C(=O)c3ccc(SC)cc3)C2)cc(Cl)c1O (stereo unspecified) |  | 14.6 µM (active)
C=Cc1ccc(C(=O)N2CCCC(CCC(=O)N3CCN(c4ccccn4)CC3)C2)cc1 (stereo unspecified) | -9.1 | 
C=CCc1c(C)nc2cc(-c3ccccc3)[nH]n2c1=O |  | inactive
Clc1ccc(N/N=C/c2cccs2)nn1 | -11.9 | 
O=C(O/N=C(/c1ccccc1)c1ccncc1)c1ccccc1[N+](=O)[O-] | -19.9 | 
COC1=CCC2([N+](=O)[O-])CN(CC(=O)O)CC1([N+](=O)[O-])C2 (stereo unspecified) | -1.54 | 
CCN1CCN(c2nc(Nc3cccc(F)c3)nc(N)c2[N+](=O)[O-])CC1 | -20.6 | 
COCCCNC(=S)NC(=O)c1ccc([N+](=O)[O-])cc1 | -23.1 | 

Structure (SMILES) | activity change, negative = growth inhibition [%] | Potency
O=C(O)CC(SCC(=O)Nc1ccc(Br)cc1)C(=O)O (stereo unspecified) | -10.5 | 
CCC(=O)Nc1ccccc1C(=O)N1CCN(Cc2ccccc2)CC1 | -24.9 | 
O=C(c1ccco1)N1CCN(c2cccc(Cl)c2)CC1 | -21.5 | 
CC(C)NC(=O)CCCn1c(=S)[nH]c2cc3c(cc2c1=O)OCO3 | -20.5 | 
CCOC(=O)Nc1ccc2c(c1)N(C(=O)CCN1CCN(CCO)CC1)c1ccccc1CC2 | -1.78 | 
Cc1sc2nc(-c3ccccc3F)oc(=O)c2c1C | 1.12 | 
O=C(Nc1ccc([N+](=O)[O-])cc1)c1cnn2c1NC(=C1CC1)C=C2C(F)F | -1.42 | 
Cc1ccc(CNC(=O)CSc2nnc3c(n2)[nH]c2ccc(F)cc23)cc1 | 4.95 | 
Cc1nnc(SCC(=O)Nc2ccc(S(=O)(=O)Nc3ccc(Cl)nn3)cc2)s1 | 5.6 | 
CCCOC(=O)c1[nH]c2c(c1C)C(=O)CC(c1cc(OC)c(OC)c(OC)c1)C2 (stereo unspecified) |  | 4.61 µM (active)
O=C(NNc1ccccn1)c1ccc(Cl)nc1 | -0.0188 | 
C=C(C)C1CC=C(CO)CC1 (stereo unspecified) | 5.86 | 
O=C(O)CC(c1ccccc1)n1cnnn1 (stereo unspecified) | -13.6 | 
COC(=O)[C@]12CCCCC=C1N(CCC1=CCCCC1)C(=O)[C@H](CC(=O)N1CCSCC1)C2 |  | 16.4 µM (active)
Cc1ccc(CNC(=O)CN2CCN(Cc3ccc(Cl)cc3)C2=O)cc1 | -6.2 | 
O=C(NNC(=O)c1cc(S(=O)(=O)N2CCCCC2)ccc1Cl)c1ccccc1O |  | 20.6 µM (active)
CCCC(=O)C1=C(N(C)c2ccccc2)CC(C)(C)C(C(=O)OC)C1=O (stereo unspecified) | 1.17 | 
C=CCn1c(SCC(=O)Nc2nc3ccccc3s2)nnc1-c1ccccc1O | -19.3 | 
Cc1ccc(F)cc1NC(=O)c1cccc(N(C)C)c1 | -1.61 | 
O=C(NCCCc1ccccc1)C(=O)c1c[nH]c2ccccc12 | -16.1 | 
Cc1ccccc1SCC(=O)OCC(=O)N1CC(=O)Nc2ccccc21 | 7.53 | 
Cc1ccc(C)c(S(=O)(=O)N2CCN(CC(=O)Nc3ccc([N+](=O)[O-])cc3)CC2)c1 |  | 16.4 µM (active)

Structure (SMILES) | activity change, negative = growth inhibition [%] | Potency
CCN(C(=O)CSc1cccc[n+]1[O-])c1ccccc1 |  | 1.84 µM (active)
CC(=O)c1ccc[n+](C(C)CCC(C)[n+]2cccc(C(C)=O)c2)c1 (stereo unspecified) | -1.47 | 
Brc1ccc(C2CC(c3ccccc3)=Nc3ccccc3N2)cc1 (stereo unspecified) |  | 23.1 µM (active)
CCOC1=C2[C@H]([C@H]3C(=O)N(c4ccccc4)C(=O)[C@H]3C1)[C@@H](c1ccccc1)N(S(=O)(=O)c1ccc(C)cc1)[C@H]2c1ccccc1 | -12.7 | 
O=C(CN(c1cc(C(F)(F)F)ccc1Cl)S(=O)(=O)c1ccccc1)NCc1cccnc1 |  | 18.4 µM (active)
Cc1ccc(S(=O)(=O)N(C)C)cc1NC(=O)COC(=O)/C=C/c1cccs1 | -17.8 | 
CCN(C(=O)COC(=O)c1ccccc1O)c1cccc2ccccc12 | -23 | 
CCC(=O)Nc1sc(C(=O)N2CCCCC2)c(C)c1C#N | 3.68 | 
O=C(CCCN=C1NS(=O)(=O)c2ccccc21)OCC(=O)c1ccc(F)c(F)c1 | -2.32 | 
Cc1cccn2c(=O)nc(SCC(=O)NCc3ccccc3Cl)nc12 | -1.53 | 
O=C(COC(=O)/C=C/c1cccs1)NC1CCCCC1 | 16.1 | 
CCCCC1N2CC3([N+](=O)[O-])CN1CC([N+](=O)[O-])(C2)C3(C)C (stereo unspecified) | -17.4 | 
COc1ccc(N2C(=O)C3CCCN3C2c2cccs2)cc1 (stereo unspecified) | -5.08 | 
COc1ccc(C(=O)N(Cc2ccc(N(C)C)cc2)C2CCS(=O)(=O)C2)cc1 (stereo unspecified) | -15 | 
O=C(NCCc1c[nH]c2ccccc12)C(=O)NCC1CCCO1 (stereo unspecified) | -19.7 | 
Cc1ccc(-c2cn3cc(C)ccc3n2)cc1 | -25.3 | 
C=C(C)C(=O)O[C@H]1C/C(C)=C\C(=O)/C=C(\C)[C@H](O)[C@@H]2OC(=O)C(=C)[C@@H]21 |  | 1.16 µM (active)
O=C(/C=C/c1ccc(Cl)cc1)Nc1ccc(S(=O)(=O)Nc2ncccn2)cc1 | 0.921 | 
